# Rows were chosen to be rich in hits. Some 2.2% of all compounds tested hit in one or more screens of this group.
# PLCb3 inh – blocks human PLC-beta3 enzyme activity | Q01970 | Purified PLC-beta3, fluorogenic substrate, fluorescence | inhibition, % at 12.2 µM | actives 0.18% (n = 370,000) | AID 720704
# Target sequence (Q01970 whole entry, looked up): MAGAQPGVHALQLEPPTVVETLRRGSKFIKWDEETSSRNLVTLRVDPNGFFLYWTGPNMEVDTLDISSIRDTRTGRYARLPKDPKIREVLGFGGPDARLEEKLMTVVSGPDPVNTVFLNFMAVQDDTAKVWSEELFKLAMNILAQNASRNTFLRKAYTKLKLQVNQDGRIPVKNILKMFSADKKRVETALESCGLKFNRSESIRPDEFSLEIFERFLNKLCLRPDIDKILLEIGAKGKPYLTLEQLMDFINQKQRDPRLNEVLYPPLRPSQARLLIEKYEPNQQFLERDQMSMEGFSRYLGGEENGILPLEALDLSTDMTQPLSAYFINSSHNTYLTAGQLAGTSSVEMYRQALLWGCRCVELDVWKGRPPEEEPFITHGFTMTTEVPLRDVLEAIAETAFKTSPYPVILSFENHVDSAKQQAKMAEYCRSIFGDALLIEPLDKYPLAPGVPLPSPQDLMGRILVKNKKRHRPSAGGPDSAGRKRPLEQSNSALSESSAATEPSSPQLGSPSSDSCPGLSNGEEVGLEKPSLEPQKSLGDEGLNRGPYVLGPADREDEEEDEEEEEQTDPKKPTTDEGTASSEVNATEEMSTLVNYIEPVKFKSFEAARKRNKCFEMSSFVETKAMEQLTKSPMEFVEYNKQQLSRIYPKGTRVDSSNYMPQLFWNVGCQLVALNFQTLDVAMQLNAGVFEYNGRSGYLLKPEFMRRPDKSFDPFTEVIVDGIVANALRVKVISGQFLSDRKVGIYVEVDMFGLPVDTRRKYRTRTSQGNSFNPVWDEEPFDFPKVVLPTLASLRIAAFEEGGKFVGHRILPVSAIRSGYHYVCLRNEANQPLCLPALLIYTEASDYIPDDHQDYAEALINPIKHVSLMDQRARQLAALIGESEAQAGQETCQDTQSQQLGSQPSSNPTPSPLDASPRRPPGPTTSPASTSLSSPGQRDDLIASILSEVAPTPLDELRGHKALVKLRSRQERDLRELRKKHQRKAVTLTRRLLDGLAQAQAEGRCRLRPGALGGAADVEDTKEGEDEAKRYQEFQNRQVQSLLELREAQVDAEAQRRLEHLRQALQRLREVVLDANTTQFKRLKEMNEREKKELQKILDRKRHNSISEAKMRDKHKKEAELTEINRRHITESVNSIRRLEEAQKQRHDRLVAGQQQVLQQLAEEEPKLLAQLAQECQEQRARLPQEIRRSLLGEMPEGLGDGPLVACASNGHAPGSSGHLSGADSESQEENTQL
# Cardio protect – protects H9c2 cardiomyocytes from peroxide injury. H2O2 injury protection, ATPLite, 2 h. protection from H2O2 cell death, % at 20 µM. actives 0.63% (n = 360,000);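 active means compounds giving at least 50% protection of heart cells from peroxide-induced death in the single-dose screen, raw or plate-pattern-corrected value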
# PLC-gamma1 inh – blocks human PLC-gamma1 enzyme activity | P19174 | purified PLC-gamma1, fluorogenic substrate, fluorescence | inhibition, % at 12.2 µM | actives 0.84% (n = 370,000) | AID 720700; in the data active means inhibition above about 9.5%
# FAS TE block – blocks the thioesterase domain of human fatty acid synthase | P49327 | recombinant FAS-TE, OMFH fluorogenic substrate, fluorescence endpoint | inhibition, % at 15 µM | actives 0.67% (n = 360,000) | AID 602261;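 active means compounds whose normalised, plate-corrected inhibition of enzyme fluorescence in the single-dose primary screen is 50% or more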
# PLCgamma1 ctr – counter-screen for PLC-beta3 inhibitors: inhibitors of human PLC-gamma1 | AID 743258 | actives 3.1% (n = 3,300) | shares compounds with PLC-gamma1 inh | inhibition, % at 12.3 µM | purified PLC-gamma1, fluorogenic substrate, fluorescence; in the data active means inhibition above about 9.5%
# PLCb3 confirm – confirmation of human PLC-beta3 inhibitors; AID 743261; shares compounds with PLC-gamma1 inh; inhibition, % at 12.3 µM; actives 1% (n = 3,300); purified PLC-beta3, fluorogenic substrate fluorescence
# Numbers stand for hits; – = inactive; · = no result shown. Unless noted, no stated cut-off is given here; in the data, active means inhibition above about 11%; inactive means the rest.
SMILES,PLCb3 inh,Cardio protect,PLC-gamma1 inh,FAS TE block,PLCgamma1 ctr,PLCb3 confirm
Cc1ccc2nc3sc(C(=O)N4CCCc5ccccc54)c(N)c3cc2c1,–,–,–,–,·,·
Cc1cc(Cl)ccc1NC(=O)Nc1c(C)n(-c2ccccc2)c(=O)n1C,–,–,9.6,–,–,–
CC1CCCN(C(=O)C23CCC(C)(C(=O)C2)C3(C)C)C1 (stereo unspecified),11,–,–,–,–,–
CCCCNc1cccc2c1S(=O)(=O)N[C@@H](Cc1ccccc1)CO2,–,·,–,·,·,·
Cc1cc(OC(C)C(=O)N(Cc2cccs2)C2CCS(=O)(=O)C2)ccc1Cl (stereo unspecified),–,–,–,–,·,·
CN(Cc1ccccc1)C(=O)Cn1nnc(-c2ccccc2)c1COc1ccc2ccccc2c1,–,–,11,–,–,–
COC(=O)N1CCCCC1c1cc(C(=O)NCc2ccccc2)no1 (stereo unspecified),–,–,10,–,–,–
COc1cc2[nH]c(=O)n(C3CCCCC3)c(=O)c2cc1OC,14,–,13,–,–,–
CC(=O)OCC(=O)Nc1ccc(Cl)cc1Cl,–,–,10,–,–,–
COc1ccc(CCNC(=O)C2CC(=O)N(C3CCCCC3)C2)cc1OC (stereo unspecified),–,–,11,–,–,–
O=[N+]([O-])c1ccc(NC(=S)NCc2ccncc2)cc1,–,–,–,–,·,·
CC(=O)Nc1ccc(-c2ccnc3c2CC(C)(C(=O)NCCc2ccccc2)O3)cc1 (stereo unspecified),–,–,14,–,–,–
CC(C)(CO)Cc1cc(C(C)(C)C)c(O)c(C(C)(C)C)c1,–,–,11,–,–,–
CN(C)C(=O)Cn1c(SCC(=O)N2CCCc3ccccc32)nc2ccccc21,–,–,10,–,–,–
O=[N+]([O-])c1cc(S(=O)(=O)NCc2ccco2)ccc1NN=Cc1ccccn1,–,·,–,·,·,·
CN(C)S(=O)(=O)c1ccc(NCC2COc3ccccc3O2)c([N+](=O)[O-])c1 (stereo unspecified),–,–,–,–,·,·
CC(C)c1ccc(NC(=O)Cc2ccc(NC3=NC4CS(=O)(=O)CC4S3)cc2)cc1 (stereo unspecified),–,–,10.7,–,–,–
N#Cc1c(NC(=O)C2CC(c3ccccc3O)=NO2)sc2c1CCC2 (stereo unspecified),–,–,14,–,–,–
COC1=C[C@H](C(=O)NCc2ccccn2)[C@@]2(C)Cc3ccccc3[C@H]2CC1=O,–,·,–,·,·,·
COc1cccc([C@H]2NC(=O)C/C=C/[C@@H](C)[C@@H](c3cccc(OC)c3)NC(=O)C/C=C/[C@H]2C)c1,–,·,–,·,·,·
COc1ccc(Cl)c(NC(=O)Nc2c(C)n(-c3ccccc3)c(=O)n2C)c1,–,–,–,–,·,·
CCOC(=O)C1CCN(C(=O)Cn2c(=O)oc3cc(S(=O)(=O)N4CCCC4)ccc32)CC1,–,–,–,–,·,·
O=C(CC1Sc2ccccc2NC1=O)Nc1cccc(C(=O)O)c1 (stereo unspecified),–,–,12,–,–,–
O[C@@H]1C[C@H](c2ccc(Cl)cc2)N(CC2CCCCC2)C[C@H]1n1cc(C2CC2)nn1,–,–,–,–,·,·
CN1CCC(N[C@@H](Cc2ccccc2)C(=O)NCC(c2ccccc2)c2ccccc2)(C(=O)NC2CCCCC2)CC1,–,·,12.4,·,–,–
SMILES,PLCb3 inh,Cardio protect,PLC-gamma1 inh,FAS TE block,PLCgamma1 ctr,PLCb3 confirm
C=CC[C@@H](CC(=O)NCCO)C(=O)N[C@@H](COC(=O)[C@@H](CC=C)CC(=O)OC(C)(C)C)Cc1ccccc1,–,–,10.0,–,–,–
Cc1sc(NC(=O)CCC(=O)O)c(C#N)c1C,–,–,11,–,–,–
COc1ccc(-n2nc(C(=O)NCC(=O)N3CCN(c4ccccn4)CC3)c3ccccc3c2=O)c(OC)c1,–,–,–,–,·,·
Cc1c(Cl)cccc1NC(=O)CNC(=O)CCCc1nc2ccccc2c(=O)[nH]1,–,–,–,–,·,·
O=C(O)c1cc(S(=O)(=O)Nc2ccc3oc(=O)sc3c2)ccc1O,–,·,–,·,·,·
O=C1OCCN1C(=O)[C@H]1[C@H](c2ccc(Cl)cc2)C(c2ccccc2)=NN1c1ccccc1,–,–,–,–,·,·
CCn1c(CC(=O)Nc2ccccc2C)nnc1SCC(=O)NC1CCCC1,–,–,–,–,·,·
COc1cc(C=C2C(=O)C=CC2=O)ccc1O,16,·,30,–,–,–
CCN(CC(=O)Nc1cc(Cl)ccc1C)C(=O)C1CC(=O)N(Cc2ccccc2)C1 (stereo unspecified),–,–,–,–,·,·
O=C(CNS(=O)(=O)c1ccccc1Br)OCC(=O)N1CCc2ccccc21,–,–,–,–,·,·
COC(=O)NNC(=O)C12CC3CC(CC(C3)C1)C2,–,–,14,–,–,–
O=C(Nc1cccc([N+](=O)[O-])c1)Nc1ccc2c(c1)OCCO2,–,–,10.2,–,–,–
CC1(C)CC2CC(C)(CN2S(=O)(=O)c2ccc(C(=O)Nc3cccc(S(=O)(=O)N4CCOCC4)c3)cc2)C1 (stereo unspecified),–,–,–,–,·,·
COc1ccc(C(=O)NN=C(Cc2ccccc2)Cc2ccccc2)cc1OC,–,–,11.1,–,–,–
CC(C)c1ccc(NC(=O)c2cccc(NC3=NC4CS(=O)(=O)CC4S3)c2)cc1 (stereo unspecified),–,–,9.6,–,–,–
CCCCc1c(-c2ccccc2OC)ncn1Cc1ccc(OC)c(Cl)c1,–,·,–,·,·,·
O=C(CSc1nc2ccccc2o1)NCC(=O)c1ccccc1,–,–,–,–,·,·
O=C(CN1CCCCCC1)Nc1cccc([N+](=O)[O-])c1,–,–,–,–,·,·
O=C(NCCCN1CCCC1=O)NC1CCCCC1,11,–,–,–,–,–
CCn1cc(CCC(=O)Nc2ccc(Oc3cccnc3)cc2)c2ccccc21,–,·,–,·,·,·
O=C1OCC(Cn2c3ccccc3c3ccccc32)O1 (stereo unspecified),–,–,11,–,–,–
COc1ccc2cc(-c3cccc4[nH]cc(C)c34)ccc2c1,–,·,–,·,·,·
CCOc1ccc(NC2=C(Cl)C(=O)N(Cc3ccccc3)C2=O)cc1,–,–,11,–,–,–
O=C(Nc1ccc(Cl)cc1)c1ccc(CN2CCc3ccccc3C2)cc1,–,–,13,–,–,–
COc1ccc(CNC(=O)C(=O)NCC(c2ccco2)N2CCOCC2)cc1 (stereo unspecified),–,–,10.0,–,–,–
Cc1cc(C)nc(N(C#N)Cc2ccc(Cl)cc2)n1,–,–,–,–,·,·
CCOC(=O)C1CSCCS(=O)(=O)N1Cc1ccccc1F (stereo unspecified),–,·,–,·,·,·
CC(=O)c1ccc(N2CCC(c3cc(-c4ccc(Cl)cc4Cl)n[nH]3)CC2)c([N+](=O)[O-])c1,–,–,15,–,–,–
COC(=O)c1cc2n3ccccc3c(C)c(-c3ccccc3)c-2c1C(=O)OC,–,–,–,–,·,·
